Results filed as inconclusive are left out. Calls of active or inactive are those of the source. The calls were made as follows: active = hit-call score of the fitted dose curve at least 0.9, where 1 is the maximum; inconclusive = response in the unintended direction; inactive = score below 0.9.

Chain of GAL4 Transcription Factor (Internal Marker), GAL4 (gene 855828) (P04386 whole entry, looked up, the tested form may be a part): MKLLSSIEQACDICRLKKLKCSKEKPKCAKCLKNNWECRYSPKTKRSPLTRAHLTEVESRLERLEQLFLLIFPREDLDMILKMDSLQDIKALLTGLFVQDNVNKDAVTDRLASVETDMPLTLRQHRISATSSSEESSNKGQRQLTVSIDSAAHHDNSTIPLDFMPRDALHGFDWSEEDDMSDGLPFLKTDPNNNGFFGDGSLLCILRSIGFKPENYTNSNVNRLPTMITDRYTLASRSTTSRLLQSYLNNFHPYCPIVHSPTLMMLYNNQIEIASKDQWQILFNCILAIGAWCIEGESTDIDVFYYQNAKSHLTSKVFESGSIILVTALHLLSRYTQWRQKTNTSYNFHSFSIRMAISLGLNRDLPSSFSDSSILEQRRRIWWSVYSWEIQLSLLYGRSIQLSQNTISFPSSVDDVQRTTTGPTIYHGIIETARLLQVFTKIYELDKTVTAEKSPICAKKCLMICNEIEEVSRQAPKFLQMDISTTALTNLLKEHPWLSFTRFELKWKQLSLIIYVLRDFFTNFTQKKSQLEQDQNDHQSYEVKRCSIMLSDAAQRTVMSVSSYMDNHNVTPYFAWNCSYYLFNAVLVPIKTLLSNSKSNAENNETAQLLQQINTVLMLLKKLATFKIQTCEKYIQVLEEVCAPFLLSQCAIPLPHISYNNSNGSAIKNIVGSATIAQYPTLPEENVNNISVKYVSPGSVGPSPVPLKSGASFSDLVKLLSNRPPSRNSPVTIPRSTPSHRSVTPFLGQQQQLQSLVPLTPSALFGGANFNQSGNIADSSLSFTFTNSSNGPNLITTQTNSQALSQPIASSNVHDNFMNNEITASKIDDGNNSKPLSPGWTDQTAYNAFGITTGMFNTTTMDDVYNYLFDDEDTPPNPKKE
Chain of Estrogen receptor beta (Homo sapiens) (Q92731 whole entry, looked up, the tested form may be a part): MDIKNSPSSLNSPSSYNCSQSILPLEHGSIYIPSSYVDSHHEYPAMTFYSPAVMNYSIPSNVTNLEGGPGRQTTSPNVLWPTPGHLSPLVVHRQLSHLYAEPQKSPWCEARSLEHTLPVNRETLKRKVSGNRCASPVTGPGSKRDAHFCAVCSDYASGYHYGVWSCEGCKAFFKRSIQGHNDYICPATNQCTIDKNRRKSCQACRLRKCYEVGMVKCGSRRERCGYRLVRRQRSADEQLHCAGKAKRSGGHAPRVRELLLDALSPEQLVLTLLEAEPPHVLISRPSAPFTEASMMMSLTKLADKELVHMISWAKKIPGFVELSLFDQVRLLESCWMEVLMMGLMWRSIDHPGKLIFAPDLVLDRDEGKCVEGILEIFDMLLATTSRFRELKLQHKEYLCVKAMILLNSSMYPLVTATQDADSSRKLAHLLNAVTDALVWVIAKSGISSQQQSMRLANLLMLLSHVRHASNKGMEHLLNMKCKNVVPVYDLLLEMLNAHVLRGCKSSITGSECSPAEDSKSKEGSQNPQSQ

The first test concerns the target AR (gene 367) (UniProt P10275). Put plainly: ACEA_AR_agonist_80hr: ACEA Biosciences xCELLigence Real-Time Cell Analysis on Androgen Receptor Agonism for Proliferation (AID 2283783).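 Also: hits increase impedance growth signal above DMSO baseline.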 The method in brief: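 22Rv1 human prostate cancer cells were seeded after preconditioning in assay medium and monitored overnight, then dosed in an eight-point 1:4 dilution series from 100 uM (≤0.5% DMSO). Impedance-based growth was read at 80 h, gain-of-signal versus DMSO.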
For the compound `CC1(C)C(C=C(Cl)Cl)C1C(=O)OCc1cccc(Oc2ccccc2)c1` (stereo not given), the result was inactive.

For the compound `CSC(=O)c1cccc2nnsc12`, the call was inactive.

Regarding `O=C(O)C1(C(=O)Nc2ccc(Cl)cc2Cl)CC1`, the call was inactive.

Turning to `c1ccc2[nH]c(-c3cscn3)nc2c1`, the compound was classed as inactive.

Broadly, the AC50 is the concentration at which the activity in the assay is half-maximal. As for `O=C(c1ccc(O)cc1O)c1ccc(O)cc1O`, the concentration at half-maximal activity (AC50) is 0.187 µM (active).

As to `CN(C)C(=O)Nc1ccc(Cl)c(Cl)c1`, the result was inactive.

Take `CCCCOCCOCCOCc1cc2c(cc1CCC)OCO2`: the result was inactive.

Take `CCOC(=O)COc1cc(-n2ncc(C(F)(F)F)c(C)c2=O)c(F)cc1Cl`: the result was inactive.

As for `COC(=O)CSc1cc(N=c2sc(=O)n3n2CCCC3)c(F)cc1Cl`, the compound was classed as inactive.

System in a further test: not listed separately
Put plainly: STM_H9_NormalizedViability: Cytotoxicity Assessment at 120 hours in the Stemina devTOX quickPredict H9 human embryonic stem cell (hESC)-based Assay (AID 2283784). The method, boiled down:
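Undifferentiated H9 hESCs kept pluripotent were exposed to compound, with media and chemical replaced every 24h. CellTiter-Fluor protease-substrate fluorescence was background-corrected and normalized per plate to the 0.1% DMSO vehicle; signal loss indicates reduced viability.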
With `C=CCOC(Cn1ccnc1)c1ccc(Cl)cc1Cl` (stereo not given), the outcome was inactive.

For the compound `Oc1ccc(C(c2ccc(O)cc2)C(Cl)(Cl)Cl)cc1`, the result was inactive.

As to `CSC(=O)c1cccc2nnsc12`, the outcome was inactive.

With `O=C(O)C1(C(=O)Nc2ccc(Cl)cc2Cl)CC1`, the outcome was inactive.

Consider `COC(=O)c1ccc(I)cc1S(=O)(=O)NC(=O)Nc1nc(C)nc(OC)n1`, for which the result was inactive.

With `CCCCC(CC)COC(=O)c1ccccc1C(=O)O` (stereo not given), the outcome was inactive.

Turning to `CC(C)CCCCCCc1ccc(O)cc1`, the AC50 is 81.2 µM (active).

As to `CC(C)(c1ccc(O)cc1)c1ccc(O)cc1`, the result was inactive.

`O=C(c1ccc(O)cc1O)c1ccc(O)cc1O`: the AC50 was 50 µM (active).

Consider `CN(C)C(=O)Nc1ccc(Cl)c(Cl)c1`, for which the outcome was inactive.

As to `COC(=O)CSc1cc(N=c2sc(=O)n3n2CCCC3)c(F)cc1Cl`, the concentration at half-maximal activity (AC50) is 89.5 µM (active).

The test system of a further test is turtle Androgen Receptor (AR), gene 101947425. In words: ATG_trAR_XSP1: Attagene TRANS-FACTORIAL Multi-Species (XSP1) HepG2 Assay for turtle Androgen Receptor (AR) (AID 2283786). On the procedure:
ATG_XSP1_multi-species_TRANS is a cell-based, multiplexed assay created by modifying the existing Attagene TRANS-FACTORIAL system to include a panel of nuclear receptors from some or all the following species: human (Homo sapiens), mouse (Mus musculus), frog (Xenopus laevis), zebrafish (Danio rerio), chicken (Gallus gallus), and turtle (Chrysemys picta). The ECOTOX-FACTORIAL format uses HepG2, a human liver cell line, with measurements taken at 24 hours after chemical dosing in a 24-well plate. Xsp1 included 3 nM 6-alpha-fluorotestosterone to partially stimulate the androgen receptor.ATG_trAR_XSP1 is one of 29 assay components measured or calculated from the ATG_XSP1_multi-species_TRANS assay. It is designed to make measurements of mRNA induction, a form of inducible reporter, as detected with fluorescence intensity signals by Reverse transcription polymerase chain reaction (RT-PCR) and Capillary electrophoresis technology.The assay endpoint ATG_trAR_XSP1 was analyzed in the positive analysis fitting direction relative to DMSO as the negative control and baseline of activity. Using a type of inducible reporter, measures of mRNA for gain-of-signal activity can be used to understand the reporter gene at the transcription factor-level as they relate to the gene AR. Furthermore, this assay endpoint can be referred to as a primary readout, because this assay has produced multiple assay endpoints where this one serves a reporter gene function. […]
Human liver HepG2 cells are transiently transfected with multiple reporter transcription units (MRTUs) in 6-well plates using FuGene 6 reagent (Roche; 3 ml FuGene/1 mg DNA). […] A major difference between the CIS and TRANS system is that in CIS activities of endogenous TFs are measured, whereas the TRANS assay evaluates changes in activities of exogenous, chimeric NR-Gal4 proteins. […] The fragments were purified using Qiaquick PCR columns (Qiagen), analyzed on an ABI 3130xL genetic analyzer (Applied Biosystems) with peak positions identified by using a set of X-rhodamine (ROX)-labeled MapMarker1000 molecular weight standards (BioVentures). […]
Consider `CC1(C)C(C=C(Cl)Cl)C1C(=O)OCc1cccc(Oc2ccccc2)c1` (stereo not given), for which the compound was classed as inactive.

For the compound `CCCCC(CC)COC(=O)c1ccccc1C(=O)O` (stereo not given), the call was inactive.

`O=C(c1ccc(O)cc1O)c1ccc(O)cc1O`: the call was inactive.

The target in another test is AR (gene 367) (UniProt P10275). In words: ACEA_AR_antagonist_80hr: ACEA Biosciences xCELLigence Real-Time Cell Analysis on Androgen Receptor Antagonism for Proliferation (AID 2283787).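 Also: hits lower the impedance growth signal relative to DMSO.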 The method in brief: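 Impedance readout (RT-CES), 80 h post-dose; loss-of-signal vs DMSO baseline. 22Rv1 cells in assay medium. Compounds: 8-pt 1:4 series, max 100 uM final, up to 0.5% DMSO; n = 2.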
Chain of AR (gene 367) (P10275 whole entry, looked up): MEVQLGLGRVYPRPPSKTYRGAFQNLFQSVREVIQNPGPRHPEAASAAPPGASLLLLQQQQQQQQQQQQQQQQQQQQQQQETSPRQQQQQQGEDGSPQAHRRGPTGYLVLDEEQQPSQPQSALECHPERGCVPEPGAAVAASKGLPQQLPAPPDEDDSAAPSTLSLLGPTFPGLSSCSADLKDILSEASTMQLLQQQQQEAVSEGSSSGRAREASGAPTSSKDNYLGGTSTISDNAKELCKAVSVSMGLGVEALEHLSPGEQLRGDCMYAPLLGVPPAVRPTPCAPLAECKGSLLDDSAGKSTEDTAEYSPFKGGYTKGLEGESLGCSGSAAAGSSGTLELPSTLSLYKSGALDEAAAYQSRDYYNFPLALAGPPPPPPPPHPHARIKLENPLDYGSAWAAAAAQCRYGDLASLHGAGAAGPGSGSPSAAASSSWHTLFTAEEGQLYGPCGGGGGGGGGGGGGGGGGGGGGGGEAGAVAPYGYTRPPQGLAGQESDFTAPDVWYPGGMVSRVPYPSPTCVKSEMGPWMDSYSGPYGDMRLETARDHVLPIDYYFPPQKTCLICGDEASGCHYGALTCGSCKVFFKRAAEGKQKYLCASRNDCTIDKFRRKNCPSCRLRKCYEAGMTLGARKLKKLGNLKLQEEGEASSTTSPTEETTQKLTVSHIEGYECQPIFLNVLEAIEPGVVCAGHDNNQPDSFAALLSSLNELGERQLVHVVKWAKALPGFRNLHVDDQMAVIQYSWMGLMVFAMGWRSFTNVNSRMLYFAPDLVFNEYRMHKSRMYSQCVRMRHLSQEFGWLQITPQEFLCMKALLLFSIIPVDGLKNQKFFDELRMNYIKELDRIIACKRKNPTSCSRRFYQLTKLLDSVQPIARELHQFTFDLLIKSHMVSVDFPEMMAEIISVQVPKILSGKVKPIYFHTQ
In the case of `CC1(C)C(C=C(Cl)Cl)C1C(=O)OCc1cccc(Oc2ccccc2)c1` (stereo not given), the concentration at half-maximal activity (AC50) is 33 µM (active).

On to `CSC(=O)c1cccc2nnsc12`, for which the compound was classed as inactive.

As to `O=C(O)C1(C(=O)Nc2ccc(Cl)cc2Cl)CC1`, the AC50 is 65.1 µM (active).

Take `c1ccc2[nH]c(-c3cscn3)nc2c1`: the AC50 is 50 µM (active).

Regarding `CC(C)(c1ccc(O)cc1)c1ccc(O)cc1`, the AC50 is 43.6 µM (active).

On to `O=C(c1ccc(O)cc1O)c1ccc(O)cc1O`, for which the AC50 was 26.3 µM (active).

Regarding `CN(C)C(=O)Nc1ccc(Cl)c(Cl)c1`, the AC50 was 40.8 µM (active).

For `CCCCOCCOCCOCc1cc2c(cc1CCC)OCO2`, the concentration at half-maximal activity (AC50) is 76.3 µM (active).

For `COC(=O)CSc1cc(N=c2sc(=O)n3n2CCCC3)c(F)cc1Cl`, the compound was called inactive.

The next test concerns the target Estrogen receptor beta (Homo sapiens) (UniProt Q92731). In words: ATG_hERb_XSP1: Attagene TRANS-FACTORIAL Multi-Species (XSP1) HepG2 Assay for human Estrogen Receptor (ESR2) (AID 2283788). The method, boiled down:
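Read-out: reporter mRNA induction by RT-PCR, HpaI digestion and capillary electrophoresis fluorescence, fitted in positive direction relative to DMSO baseline. Human liver HepG2 cells expressing ERβ-Gal4 fusion, dosed 24 h, medium containing 3 nM 6-alpha-fluorotestosterone.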
Consider `C=CCOC(Cn1ccnc1)c1ccc(Cl)cc1Cl` (stereo not given), for which the AC50 is 7.53 µM (active).

As to `Oc1ccc(C(c2ccc(O)cc2)C(Cl)(Cl)Cl)cc1`, the compound was called inactive.

With `CCCCC(CC)COC(=O)c1ccccc1C(=O)O` (stereo not given), the compound was classed as inactive.

For the compound `CC(=O)S[C@@H]1CC2=CC(=O)CC[C@]2(C)[C@H]2CC[C@@]3(C)[C@@H](CC[C@@]34CCC(=O)O4)[C@H]12`, the compound was classed as inactive.

`CC(C)CCCCCCc1ccc(O)cc1`: the AC50 was 0.246 µM (active).

Take `O=C(c1ccc(O)cc1O)c1ccc(O)cc1O`: the AC50 was 0.227 µM (active).

The next test deals with GAL4 Transcription Factor (Internal Marker), GAL4 (gene 855828) (UniProt P04386). Put plainly: ATG_GAL4_XSP1: Attagene TRANS-FACTORIAL Multi-Species (XSP1) HepG2 Assay for GAL4 Transcription Factor (Internal Marker) (AID 2283789). The method, boiled down:
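HepG2 cells transiently transfected with multiplexed GAL4-UAS reporter units were exposed for 24 h with 3 nM 6-alpha-fluorotestosterone present. Reporter mRNA was quantified by RT-PCR, FAM labelling, HpaI digestion and capillary electrophoresis; background-control readout, gain-of-signal versus DMSO.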
For the compound `CC1(C)C(C=C(Cl)Cl)C1C(=O)OCc1cccc(Oc2ccccc2)c1` (stereo not given), the call was inactive.

Take `Oc1ccc(C(c2ccc(O)cc2)C(Cl)(Cl)Cl)cc1`: the result was inactive.

As to `CCCCC(CC)COC(=O)c1ccccc1C(=O)O` (stereo not given), the compound was called inactive.

System in another test: not listed separately
In words: ATG_M_06_XSP1: Attagene TRANS-FACTORIAL Multi-Species (XSP1) HepG2 Assay for M06 Transcription Factor (Internal Marker) (AID 2283790). The method, boiled down:
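Transfected HepG2 multi-reporter system treated 24 h in the presence of 3 nM 6-alpha-fluorotestosterone. The M06 internal marker transcript was quantified by RT-PCR with capillary electrophoresis as a background control, and gain of signal was scored versus DMSO.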
As to `C=CCOC(Cn1ccnc1)c1ccc(Cl)cc1Cl` (stereo not given), the outcome was inactive.

For `Oc1ccc(C(c2ccc(O)cc2)C(Cl)(Cl)Cl)cc1`, the outcome was inactive.

For `CCCCC(CC)COC(=O)c1ccccc1C(=O)O` (stereo not given), the compound was classed as inactive.

Consider `CC(=O)S[C@@H]1CC2=CC(=O)CC[C@]2(C)[C@H]2CC[C@@]3(C)[C@@H](CC[C@@]34CCC(=O)O4)[C@H]12`, for which the outcome was inactive.

On to `CC(C)CCCCCCc1ccc(O)cc1`, for which the call was inactive.

For the compound `CC(C)(c1ccc(O)cc1)c1ccc(O)cc1`, the result was inactive.

As to `O=C(c1ccc(O)cc1O)c1ccc(O)cc1O`, the outcome was inactive.

System in a further test: not listed separately
In words: ATG_M_61_XSP1: Attagene TRANS-FACTORIAL Multi-Species (XSP1) HepG2 Assay for M61 Transcription Factor (Internal Marker) (AID 2283797). The method in brief:
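HepG2 cells transiently transfected with multiplexed GAL4-driven reporter units, dosed 24 h with 3 nM 6-alpha-fluorotestosterone present. Reporter mRNA quantified by RT-PCR, 6-FAM labelling, HpaI digestion and capillary electrophoresis; internal-marker background control, gain of signal versus DMSO.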
On to `C=CCOC(Cn1ccnc1)c1ccc(Cl)cc1Cl` (stereo not given), for which the call was inactive.

As to `Oc1ccc(C(c2ccc(O)cc2)C(Cl)(Cl)Cl)cc1`, the call was inactive.

Turning to `CCCCC(CC)COC(=O)c1ccccc1C(=O)O` (stereo not given), the result was inactive.

In the case of `CC(=O)S[C@@H]1CC2=CC(=O)CC[C@]2(C)[C@H]2CC[C@@]3(C)[C@@H](CC[C@@]34CCC(=O)O4)[C@H]12`, the call was inactive.

Regarding `CC(C)CCCCCCc1ccc(O)cc1`, the call was inactive.

With `CC(C)(c1ccc(O)cc1)c1ccc(O)cc1`, the outcome was inactive.

Take `O=C(c1ccc(O)cc1O)c1ccc(O)cc1O`: the call was inactive.

Values taken from PubChem BioAssay (EPA / NIEHS).
